The values that follow come from PubChem BioAssay (NCATS).

Results filed as inconclusive are left out. Activity calls are given as the source filed them. Calls come from the whole dose curve; as a rule, active = well fitted inhibition curve with a large enough effect; inconclusive = small, poorly fitted or top-dose-only effect, or effect the other way; inactive = flat fitted curve, though single readings scatter. Bridge positions count the residues as written; N and C are the ends. Square brackets hold non-standard residues; d marks the D form. Peptide text beside a SMILES is read from it. * marks the point of attachment. ξ: configuration not given here. Ileψ(thiazoline)Cys = CC[C@H](C)[C@H](N)C1=N[C@H](C(=O)*)CS1; ξDab(CH2SO3H) = NC(CCNCS(=O)(=O)O)C(=O)O; d(aIle) = CC[C@H](C)[C@@H](N)C(=O)O; Heptanoyl(6-Me) = CC(C)CCCCC(=O)*; dOrn = NCCC[C@@H](N)C(=O)O; Orn = NCCC[CH](N)C(=O)O; Dab = NCC[CH](N)C(=O)O

Chain of ATP-dependent 6-phosphofructokinase (Trypanosoma brucei brucei) (O15648 whole entry, looked up): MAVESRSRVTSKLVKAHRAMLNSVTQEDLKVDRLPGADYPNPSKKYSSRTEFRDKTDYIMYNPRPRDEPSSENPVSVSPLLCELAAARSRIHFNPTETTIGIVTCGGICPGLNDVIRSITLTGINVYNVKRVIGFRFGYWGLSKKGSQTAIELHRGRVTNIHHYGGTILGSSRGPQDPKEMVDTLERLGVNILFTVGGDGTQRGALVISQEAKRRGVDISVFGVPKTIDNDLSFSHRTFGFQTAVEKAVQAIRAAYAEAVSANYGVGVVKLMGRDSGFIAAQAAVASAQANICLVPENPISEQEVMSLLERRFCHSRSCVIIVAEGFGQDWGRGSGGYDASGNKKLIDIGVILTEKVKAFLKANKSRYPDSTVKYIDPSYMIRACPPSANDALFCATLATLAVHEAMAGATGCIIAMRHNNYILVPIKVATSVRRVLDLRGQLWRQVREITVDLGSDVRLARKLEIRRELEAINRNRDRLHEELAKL

This test addresses ATP-dependent 6-phosphofructokinase (Trypanosoma brucei brucei) (UniProt O15648). Put plainly: qHTS Assay to Find Inhibitors of T. brucei phosphofructokinase: hit validation (AID 492961).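 Note: luminescence reports ADP formed as PFK phosphorylates fructose-6-phosphate with ATP.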 Conditions: T. brucei PFK, ADP-Glo luminescence; series mostly up to 51.4 µM; activity change, negative = inhibition: at the top concentration. An excerpt: NIH Molecular Libraries Probe Production Network [MLPCN] NIH Chemical Genomics Center [NCGC] Grant: 1 R03 MH092153-01 PI Name: Malcolm Walkinshaw, University of Edinburgh NCGC Assay Overview: Various species of the protozoan family Trypanosomatidae are responsible for a range of serious human diseases in tropical and subtropical areas of the world. […] Many of the disorders caused by trypanosomatids are fatal if left untreated, but most currently used drugs are inefficient and toxic. […] Oxidative metabolism involving the mitochondrial tricarboxylic acid cycle and oxidative phosphorylation are repressed in these parasites, and recent RNA interference (RNAi) experiments have shown that even partial depletion of certain individual glycolytic enzymes can lead to the death of cultured parasites. One such glycolytic enzyme, phosphofructokinase (PFK), catalyzes the formation of fructose-1,6-bisphosphate (F1,6BP) and ADP from fructose-6-phosphate (F6P) and ATP, and in many metabolic circumstances makes an important contribution to the control of flux through the glycolytic pathway. As a specific glycolytic target, PFK is particularly attractive as it catalyzes the first irreversible step in glycolysis, and structural and kinetic studies have shown very substantial and essential differences from corresponding host enzymes, allowing for the discovery of parasite-selective inhibitors. The goal of this screen is to find small-molecule inhibitors of T. brucei PFK using a biochemical assay that measures PFK activity as a function of ADP production. A luminescence-based assay for T. brucei PFK activity has been developed which uses luciferase to detect production of ADP. Traditional luciferase-based nucleotide detection reagents rely on ATP production as a direct substrate for the luciferase reaction; however, PFK catalyzes the transfer of a phosphate from ATP to F6P, resulting in the net depletion of ATP. To directly measure the ADP product of the PFK reaction, we used the ADP-Glo detection kit (Promega), which utilizes two separate reactions to 1) deplete all remaining uncatalyzed ATP and 2) convert all remaining ADP to ATP, which is then detected through a traditional luciferase-coupled reaction. Compounds were screened as a concentration-titration series that ranged from 57 uM to 0.7 nM.
NCGC Assay Protocol Summary: Substrate buffer was dispensed into white, solid 1536-well plates at 3uL/well in 0.1M triethanolamine (TEA) buffer, pH 8.0, containing final concentrations of 5 mM MgCl2, 0.01% Tween20, 0.5 mM fructose-6-phosphate (F6P) and 0.1mM ATP. Then, 23 nL of compounds or DMSO were delivered to each well using a pin tool. One uL T. brucei PFK (0.1M TEA, 0.01% Tween20, 0.1% bovine serum albumin (BSA) and 1.25nM PFK, final concentrations) was then dispensed, and plates were incubated at room temperature for 45 min. The luminescent detection reagent, ADP-Glo (Promega), was then added in two steps: the first reagent, ADP-Glo (which converts remaining uncatalyzed ATP), was added at 2.5uL/well and incubated for ten minutes at room temperature, and the second component, Kinase Detection reagent (which converts ADP to ATP as a substrate for luciferase-based luminescence), was added immediately after at 5uL/well, followed by one final ten minute room temperature incubation. The plates were measured on a ViewLux plate reader for luminescent signal using a clear filter with a one second exposure. The %Activity was determined from the corrected luminescence values. As no specific T. brucei PFK inhibitors have been identified in the literature, 1x (1.25nM) and 0x PFK enzyme controls (untreated) were included to normalize %Activity of identified inhibitors; 0x enzyme values corresponded to 100%Activity (full inhibition), while 1x PFK enzyme values were used to normalize 0%Activity (no inhibition). Concentration-response curves were fitted to the signals arising from the resulting luminescence. […]
Background: In qHTS, concentration-response curves come from the screen itself.
In the case of `CC1CC[C@@]2(NC1)OC1CC3C4CC[C@@H]5CC(O)CC[C@@]5(C)C4CC[C@]3(C)C1C2C` (stereo not given in full), the “activity change, negative = inhibition” value was 6.28% (inactive).

For `CCN(CC)C(=O)N[C@@H]1C=C2c3cccc4[nH]cc(c34)C[C@H]2N(C)C1`, the “activity change, negative = inhibition” value was -9.97% (inactive).

Turning to `C=CC[C@]1(O)CCC2C3CCC4=CCCCC4C3CCC21C` (stereo not given in full), the “activity change, negative = inhibition” value was 2.32% (inactive).

For `CCCCCC(O)C1C(=O)OC(C)C(O)\C=C/C=C\C=C/C=C\C=C(\C)C(O)C(O)C(O)CC(O)CC(O)CC(O)CC(O)CC1O` (stereo not given), the “activity change, negative = inhibition” value is -7.41% (inactive).

Consider `C[C@]12C=CC(=O)C=C1CC[C@@H]1C2CC[C@]2(C)OC(=O)CCC12` (stereo not given in full), for which the “activity change, negative = inhibition” value was -6.34% (inactive).

As for `CC[C@H](C)[C@H](N)C1=N[C@H](C(=O)N[C@@H](CC(C)C)C(=O)N[C@@H](CCC(=O)O)C(=O)N[C@@H](C(=O)N[C@H]2CCCCNC(=O)[C@@H](CC(N)=O)NC(=O)[C@@H](CC(=O)O)NC(=O)[C@@H](Cc3cnc[nH]3)NC(=O)[C@@H](Cc3ccccc3)NC(=O)[C@@H]([C@@H](C)CC)NC(=O)[C@@H](CCCN)NC2=O)[C@@H](C)CC)CS1` ({Ileψ(thiazoline)Cys}-LE[d(aIle)]K[dOrn][d(aIle)][dF][dH][dD][dN]; lactam 4-C), the “activity change, negative = inhibition” value is -8% [at 24.3 µM] (inactive).

In the case of `CC1(C)S[C@@H]2[C@H](N)C(=O)N2C1C(=O)O` (stereo not given in full), the “activity change, negative = inhibition” value is -0.372% [at 24.3 µM] (inactive).

As to `CCOC(=O)c1cncn1[C@@H](C)c1ccccc1`, the “activity change, negative = inhibition” value is 7.24% [at 24.3 µM] (inactive).

As for `C[C@H](N)Cc1ccccc1`, the “activity change, negative = inhibition” value was -6.35% (inactive).

`CN(C)[C@@H](Cc1ccccc1)c1ccccc1`: the “activity change, negative = inhibition” value is 2.48% (inactive).

For `CCC/C=C/C=C/C(=O)OC1/C(=C/C(=O)OC)CC2CC(C(C)O)OC(=O)CC(O)CC3CC(OC(C)=O)C(C)(C)C(O)(CC4C/C(=C/C(=O)OC)CC(/C=C\C(C)(C)C1(O)O2)O4)O3` (stereo not given), the “activity change, negative = inhibition” value is 10.7% (inactive).

Regarding `C[C@]12CC[C@H]3[C@@H](CC[C@@]45O[C@@H]4C(=O)C(C#N)C[C@]35C)[C@@H]1CC[C@@H]2O` (stereo not given in full), the “activity change, negative = inhibition” value was 0% (inactive).

For `C#C[C@]1(O)CC[C@H]2[C@@H]3CCC4=CC(=O)CCC4(C)[C@H]3CCC21C` (stereo not given in full), the “activity change, negative = inhibition” value is 7.33% (inactive).

Regarding `COC(C(=O)C(O)C(C)O)C1Cc2cc3cc(OC4CC(OC5CC(O)C(OC)C(C)O5)C(OC(C)=O)C(C)O4)c(C)c(O)c3c(O)c2C(=O)C1OC1CC(OC2CC(OC3CC(C)(O)C(OC(C)=O)C(C)O3)C(O)C(C)O2)C(O)C(C)O1` (stereo not given), the “activity change, negative = inhibition” value is -11.4% (inactive).

Take `CCC(C)C1NC(=O)C(CCNCS(=O)(=O)O)NC(=O)C(NC(=O)C(CCNCS(=O)(=O)O)NC(=O)C(NC(=O)C(CCNCS(=O)(=O)O)NC(=O)CCCCC(C)C)C(C)O)CCNC(=O)C(C(C)O)NC(=O)C(CCNCS(=O)(=O)O)NC(=O)C(CCNCS(=O)(=O)O)NC(=O)C(C(C)CC)NC1=O` (stereo not given) ({Heptanoyl(6-Me)}-[ξDab(CH2SO3H)]T[ξDab(CH2SO3H)][Dab][ξDab(CH2SO3H)]II[ξDab(CH2SO3H)][ξDab(CH2SO3H)]T; lactam 4-C; configuration not given here): the “activity change, negative = inhibition” value was 11.2% (inactive).

For the compound `C#CCN1CC(=O)N(COC(=O)[C@@H]2[C@@H](C=C(C)C)C2(C)C)C1=O`, the “activity change, negative = inhibition” value is -0.167% (inactive).

Turning to `COc1ccc2c3c1O[C@H]1[C@@H](O)C=C[C@H]4C(C2)NCCC341` (stereo not given in full), the “activity change, negative = inhibition” value is 4.25% (inactive).

For `CC1OC(O[C@H]2C[C@@H](O)[C@]3(CO)[C@@H]4C(CC[C@]3(O)C2)[C@@]2(O)CC[C@H](C3=CC(=O)OC3)[C@@]2(C)C[C@H]4O)C(O)C(O)C1O` (stereo not given in full), the “activity change, negative = inhibition” value was 3.28% (inactive).

For the compound `CNCC(=O)NC(CCCN=C(N)N)C(=O)NC(C(=O)NC(Cc1ccc(O)cc1)C(=O)NC(C(=O)NC(Cc1cnc[nH]1)C(=O)N1CCCC1C(=O)NC(C)C(=O)O)C(C)C)C(C)C` (stereo not given), the “activity change, negative = inhibition” value is 3.59% (inactive).

`CC(C)=CC1C(C(=O)OCc2coc(Cc3ccccc3)c2)C1(C)C` (stereo not given): the “activity change, negative = inhibition” value is -2.96% (inactive).

Regarding `CN(C)C1C(=O)C(C(N)=O)C(=O)C2(O)C(=O)C3C(=O)c4c(O)cccc4C(C)(O)C3C(O)C12` (stereo not given), the “activity change, negative = inhibition” value is -12.6% (inactive).

Regarding `CC(C)C[C@H](NC(=O)[C@@H](Cc1c[nH]c2ccccc12)NC(=O)[C@@H](Cc1ccc(O)cc1)NC(=O)[C@@H](CO)NC(=O)[C@@H](Cc1c[nH]c2ccccc12)NC(=O)C(Cc1cnc[nH]1)NC(=O)C1CCC(=O)N1)C(=O)N[C@@H](CCCN=C(N)N)C(=O)N1CCC[C@@H]1C(=O)NCC(N)=O` (stereo not given in full), the “activity change, negative = inhibition” value is 6.25% (inactive).

Consider `CN(C)[C@H]1C(=O)C(C(N)=O)=C(O)[C@]2(O)C(=O)C3=C(O)c4c(O)cccc4[C@@](C)(O)[C@H]3C[C@@H]12`, for which the “activity change, negative = inhibition” value was -6.41% [at 24.3 µM] (inactive).

With `CN1C2CCC1C(C(=O)O)C(OC(=O)c1ccccc1)C2` (stereo not given), the “activity change, negative = inhibition” value is -3.53% (inactive).

`CC(=O)[C@H]1CC[C@H]2C3CC[C@H]4C[C@H](O)CC[C@]4(C)C3CC[C@]12C` (stereo not given in full): the “activity change, negative = inhibition” value is 6.61% (inactive).

Turning to `CCCN1CCCC2Cc3nc(N)ncc3CC21` (stereo not given), the “activity change, negative = inhibition” value was -3.03% (inactive).

For the compound `CCCCCc1cc(O)c2c(c1)OC(C)(C)C1CC=C(C)CC21` (stereo not given), the “activity change, negative = inhibition” value is 0% (inactive).

As for `C[C@]12CCC3C(CCC4=C(Cl)C(=O)CC[C@@]43C)C1CCC2O` (stereo not given in full), the “activity change, negative = inhibition” value was 4.7% (inactive).

Take `CC(C)C(NC(=O)C(CC(=O)O)NC(=O)C(CCCCN)NC(=O)C(N)CCCN=C(N)N)C(=O)NC(Cc1ccc(O)cc1)C(=O)O` (stereo not given) (H-RKDVY-OH; configuration not given here): the “activity change, negative = inhibition” value is 10.2% (inactive).

With `C=C1Nc2ccccc2C(=O)N1c1ccccc1C`, the “activity change, negative = inhibition” value was 3.21% (inactive).

For the compound `CC(C)CC(NC(=O)C(COC(C)(C)C)NC(=O)C(Cc1ccc(O)cc1)NC(=O)C(CO)NC(=O)C(Cc1c[nH]c2ccccc12)NC(=O)C(Cc1cnc[nH]1)NC(=O)C1CCC(=O)N1)C(=O)NC(CCCN=C(N)N)C(=O)N1CCCC1C(=O)NNC(N)=O` (stereo not given), the “activity change, negative = inhibition” value was -4.36% (inactive).

As for `CCCCCCC(=O)O[C@H]1CC[C@H]2[C@@H]3CCC4CC(=O)C=C(C)[C@]4(C)[C@H]3CC[C@]12C` (stereo not given in full), the “activity change, negative = inhibition” value was 1.93% (inactive).

With `CC(C)CC1NC(=O)C(CCCN)NC(=O)C(C(C)C)NC(=O)C2CCCN2C(=O)C(Cc2ccccc2)NC(=O)C(CC(C)C)NC(=O)C(CCCN)NC(=O)C(C(C)C)NC(=O)C2CCCN2C(=O)C(Cc2ccccc2)NC1=O` (stereo not given) (cyclo(FPV[Orn]LFPV[Orn]L); configuration not given here), the “activity change, negative = inhibition” value was -1.12% (inactive).

As to `C[C@@H]1CC[C@H]2[C@@H](C)C(=O)O[C@@H]3OC4(C)CC[C@@H]1C32OO4` (stereo not given in full), the “activity change, negative = inhibition” value is 0.854% (inactive).

Turning to `CCC1NC(=O)C(NC(=O)c2ncccc2O)C(C)OC(=O)C(c2ccccc2)NC(=O)C2CC(=O)CCN2C(=O)C(Cc2ccccc2)N(C)C(=O)C2CCCN2C1=O` (stereo not given), the “activity change, negative = inhibition” value is 25.5% (inactive).

`Nc1nc(O)c(-c2ccccc2)o1`: the “activity change, negative = inhibition” value was 6.46% (inactive).

Consider `OCC(O)[C@H]1O[C@@H]2O[C@H](C(Cl)(Cl)Cl)O[C@@H]2[C@H]1O` (stereo not given in full), for which the “activity change, negative = inhibition” value was 6.41% (inactive).

Regarding `CC(=O)Oc1ccc2c3c1OC1[C@@H](OC(C)=O)C=C[C@H]4[C@H](C2)N(C)CC[C@]314` (stereo not given in full), the “activity change, negative = inhibition” value was 2.13% (inactive).

Regarding `Cc1ccc2c(c1)[C@@H]1CN(C)CC[C@H]1N2`, the “activity change, negative = inhibition” value is -2.4% (inactive).

Consider `O=C1CC2OCC=C3CN4CCC56c7ccccc7N1C5[C@H]2[C@H]3C[C@H]46` (stereo not given in full) (tested in a mixture with another compound), for which the “activity change, negative = inhibition” value is 0.687% (inactive).
